Compounds without any hit were thinned out: in the full panel of roughly 83,000, 20% have a hit.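 Testing used 96-well plates and a 48-hour single-concentration exposure. Example: -40 means 40% of the starting cells died.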 Calls of active or inactive are those of the source. How the source made its calls: active means growth percent below 10; inactive means the rest.
What was measured:
Assay in all cases: NCI-60 one-dose screen, 48 h (100 = growth as untreated, 0 = no growth, -100 = all killed)
Conditions in all cases: 10 µM
SR leukemia = system: SR leukemia
RPMI-8226 leukemia = system: RPMI-8226 leukemia
OVCAR-8 ovarian = system: OVCAR-8 ovarian
OVCAR-5 ovarian = system: OVCAR-5 ovarian
OVCAR-4 ovarian = system: OVCAR-4 ovarian
SK-OV-3 ovarian = system: SK-OV-3 ovarian
IGROV1 ovarian = system: IGROV1 ovarian
OVCAR-3 ovarian = system: OVCAR-3 ovarian
HS 578T breast = system: HS 578T breast
NCI/ADR-RES ovarian = system: NCI/ADR-RES ovarian
T-47D breast = system: T-47D breast
BT-549 breast = system: BT-549 breast
MDA-MB-435 melanoma = system: MDA-MB-435 melanoma
SW-620 colon = system: SW-620 colon
MCF7 breast = system: MCF7 breast
HCT-116 colon = system: HCT-116 colon
HCC-2998 colon = system: HCC-2998 colon
KM12 colon = system: KM12 colon
MDA-MB-468 breast = system: MDA-MB-468 breast

Measured: growth

CC1(C)[C@@H](NCO)CC[C@]2(C)[C@H]3C(=O)C=C4[C@@H]5C[C@](C)(CO)CC[C@]5(C)CC[C@@]4(C)[C@]3(C)CC[C@@H]12
inactive: SR leukemia 10.3% | OVCAR-8 ovarian 70.9% | OVCAR-5 ovarian 66.1% | OVCAR-4 ovarian 55.4% | SK-OV-3 ovarian 92.8% | IGROV1 ovarian 53.8% | OVCAR-3 ovarian 85.4% | HS 578T breast 44% | NCI/ADR-RES ovarian 56% | T-47D breast 63.9% | BT-549 breast 81.8% | MDA-MB-435 melanoma 59.9% | SW-620 colon 35.2% | MCF7 breast 33.7% | HCT-116 colon 37.8% | HCC-2998 colon 40.8% | KM12 colon 65.7% | MDA-MB-468 breast 47.2%
active: RPMI-8226 leukemia -1.48%

N#C/C(=C\c1ccc(N(c2ccccc2)c2ccccc2)cc1)C(N)=O
inactive: SR leukemia 69.1% | RPMI-8226 leukemia 19.8% | OVCAR-8 ovarian 75.1% | SK-OV-3 ovarian 56% | HS 578T breast 99.2% | NCI/ADR-RES ovarian 57.4% | BT-549 breast 69.6% | MDA-MB-435 melanoma 92.7% | SW-620 colon 45.6% | HCT-116 colon 14.9% | HCC-2998 colon 73.7% | KM12 colon 78.6%
active: OVCAR-5 ovarian -60.6% | OVCAR-4 ovarian 4.67% | IGROV1 ovarian -21.2% | OVCAR-3 ovarian 3.69% | T-47D breast -26.7% | MCF7 breast 6.51% | MDA-MB-468 breast -91.2%

Cc1ccc2nc(-c3ccc(-c4nnc(SCC(=O)Nc5ccc(Cl)cc5)o4)cc3)[nH]c2c1
active: OVCAR-8 ovarian -11.8% | OVCAR-4 ovarian 4.47% | SW-620 colon 3.49% | MCF7 breast -16.1% | HCT-116 colon 9.37%
inactive: SR leukemia 21.8% | RPMI-8226 leukemia 43.2% | OVCAR-5 ovarian 63.1% | SK-OV-3 ovarian 79.3% | IGROV1 ovarian 37.8% | OVCAR-3 ovarian 24% | HS 578T breast 40.5% | NCI/ADR-RES ovarian 23.2% | T-47D breast 65.1% | BT-549 breast 65.9% | MDA-MB-435 melanoma 49.1% | HCC-2998 colon 67.5% | KM12 colon 50.8% | MDA-MB-468 breast 46.8%

O=c1[nH]c2ccccc2cc1CSc1ccc(Nc2nccc(-c3ccc4c(c3)OCO4)n2)cc1
inactive: SR leukemia 81.7% | RPMI-8226 leukemia 81.3% | OVCAR-8 ovarian 75% | OVCAR-5 ovarian 98.3% | OVCAR-4 ovarian 27% | SK-OV-3 ovarian 116% | IGROV1 ovarian 103% | OVCAR-3 ovarian 50.7% | HS 578T breast 41.3% | NCI/ADR-RES ovarian 83.7% | T-47D breast 75.5% | BT-549 breast 65.5% | MDA-MB-435 melanoma 93.6% | SW-620 colon 80.6% | MCF7 breast 56% | HCT-116 colon 84.1% | HCC-2998 colon 95.5% | KM12 colon 74.2% | MDA-MB-468 breast 72.5%

CN1CCc2c(sc3ncnc(N/N=C/c4ccc5ccccc5c4)c23)C1
active: SR leukemia 9.62% | HCT-116 colon -13.2%
inactive: RPMI-8226 leukemia 42.6% | OVCAR-8 ovarian 78.6% | OVCAR-5 ovarian 88.6% | OVCAR-4 ovarian 73.9% | SK-OV-3 ovarian 96.1% | IGROV1 ovarian 87.9% | OVCAR-3 ovarian 75% | HS 578T breast 62.3% | NCI/ADR-RES ovarian 76.7% | T-47D breast 92.1% | BT-549 breast 71.1% | MDA-MB-435 melanoma 72.5% | SW-620 colon 22.9% | MCF7 breast 20.7% | HCC-2998 colon 73.8% | KM12 colon 78.1% | MDA-MB-468 breast 42%

CCOc1ccc(/C=N/NC(=O)Cn2nc(Cc3ccccc3)c3onc(C)c3c2=O)cc1
active: OVCAR-8 ovarian 5.16% | SK-OV-3 ovarian -5.84% | HS 578T breast -12.7% | BT-549 breast 6.06% | MDA-MB-468 breast -7.05%
inactive: SR leukemia 78.1% | RPMI-8226 leukemia 76.2% | OVCAR-5 ovarian 60.9% | OVCAR-4 ovarian 10.6% | IGROV1 ovarian 38.5% | OVCAR-3 ovarian 14.7% | NCI/ADR-RES ovarian 16.1% | T-47D breast 44.9% | MDA-MB-435 melanoma 55.3% | SW-620 colon 43.3% | MCF7 breast 28.3% | HCT-116 colon 10.3% | HCC-2998 colon 60.6% | KM12 colon 66.4%

Cc1ccc(-c2nc(Nc3ccc(C)c(S(N)(=O)=O)c3)c3ccccc3n2)cc1
active: SR leukemia 3.79% | MDA-MB-468 breast 1.27%
inactive: RPMI-8226 leukemia 87% | OVCAR-8 ovarian 45.9% | OVCAR-5 ovarian 94% | OVCAR-4 ovarian 70.1% | SK-OV-3 ovarian 125% | IGROV1 ovarian 87.5% | OVCAR-3 ovarian 57% | HS 578T breast 102% | NCI/ADR-RES ovarian 60.3% | T-47D breast 84.2% | BT-549 breast 104% | MDA-MB-435 melanoma 74.6% | SW-620 colon 37.2% | MCF7 breast 26.2% | HCT-116 colon 29.5% | HCC-2998 colon 49.5% | KM12 colon 40%

O=C(CNc1nc(-c2ccccc2)cs1)Nc1cccc(Cl)c1
active: SR leukemia -15% | T-47D breast 7.64%
inactive: RPMI-8226 leukemia 26% | OVCAR-8 ovarian 32.1% | OVCAR-5 ovarian 40.9% | OVCAR-4 ovarian 32.5% | SK-OV-3 ovarian 37.7% | IGROV1 ovarian 29.4% | OVCAR-3 ovarian 32.2% | HS 578T breast 32.4% | NCI/ADR-RES ovarian 19.5% | BT-549 breast 25.8% | MDA-MB-435 melanoma 42.1% | SW-620 colon 35.9% | MCF7 breast 21.8% | HCT-116 colon 27.6% | HCC-2998 colon 33.2% | KM12 colon 23.6% | MDA-MB-468 breast 10.7%

O=C(CNc1nc(-c2ccccc2)cs1)Nc1ccccc1
active: SR leukemia 4.25% | RPMI-8226 leukemia 8.69% | OVCAR-5 ovarian -67.4% | IGROV1 ovarian -7.7% | OVCAR-3 ovarian -12.1% | NCI/ADR-RES ovarian -22.8% | T-47D breast -15.3% | BT-549 breast -57.7% | MDA-MB-435 melanoma -3.84% | SW-620 colon -38.6% | MCF7 breast -59.7% | HCT-116 colon 3.71% | HCC-2998 colon -94.9% | KM12 colon 2.41% | MDA-MB-468 breast -78%
inactive: OVCAR-8 ovarian 10% | OVCAR-4 ovarian 35% | SK-OV-3 ovarian 11.2% | HS 578T breast 14.3%

Nc1nc(Nc2ccc(Cl)cc2)nn1Cc1cccc(Br)c1
active: HCC-2998 colon 5.71%
inactive: SR leukemia 30.6% | RPMI-8226 leukemia 29.1% | OVCAR-8 ovarian 54.9% | OVCAR-5 ovarian 49.7% | OVCAR-4 ovarian 46.8% | SK-OV-3 ovarian 47.2% | IGROV1 ovarian 13% | OVCAR-3 ovarian 47.7% | HS 578T breast 18.2% | NCI/ADR-RES ovarian 25.7% | T-47D breast 19.3% | BT-549 breast 34.2% | MDA-MB-435 melanoma 36.7% | SW-620 colon 61.9% | MCF7 breast 18.2% | HCT-116 colon 35.2% | KM12 colon 16.7% | MDA-MB-468 breast 28.1%

Cc1ccc(C(=O)CSc2nnc(-c3c[nH]c4ccccc34)n2-c2ccccc2)cc1
inactive: SR leukemia 53% | RPMI-8226 leukemia 58.9% | OVCAR-8 ovarian 11.3% | OVCAR-5 ovarian 13% | SK-OV-3 ovarian 24% | IGROV1 ovarian 24.2% | OVCAR-3 ovarian 65.2% | T-47D breast 46.7% | BT-549 breast 22.4% | MDA-MB-435 melanoma 38.6% | SW-620 colon 19% | MCF7 breast 12.5% | HCC-2998 colon 66.4% | KM12 colon 51% | MDA-MB-468 breast 48%
active: OVCAR-4 ovarian -15.6% | HS 578T breast -0.727% | NCI/ADR-RES ovarian -27.7% | HCT-116 colon 7.68%

Cc1cc2nc3c4ccccc4n(CCO)c3nc2cc1C
active: OVCAR-4 ovarian -43.7%
inactive: SR leukemia 27.2% | RPMI-8226 leukemia 93% | OVCAR-8 ovarian 72.7% | OVCAR-5 ovarian 103% | SK-OV-3 ovarian 81.7% | IGROV1 ovarian 58.4% | OVCAR-3 ovarian 78.7% | HS 578T breast 48.3% | NCI/ADR-RES ovarian 62.3% | T-47D breast 73.5% | BT-549 breast 78.7% | MDA-MB-435 melanoma 94.6% | SW-620 colon 75.5% | MCF7 breast 52.1% | HCT-116 colon 34.4% | HCC-2998 colon 123% | KM12 colon 92.2% | MDA-MB-468 breast 74.4%

COc1cc(/C=C/C(=O)c2cc(OC)c(OC)c(OC)c2)ccc1Oc1nc(Nc2ccc(F)cc2)nc(N(C)C)n1
active: SR leukemia -5.9% | RPMI-8226 leukemia -19.8% | OVCAR-8 ovarian -59.6% | OVCAR-5 ovarian -44.7% | IGROV1 ovarian -64.3% | NCI/ADR-RES ovarian -29.6% | BT-549 breast -89.8% | MDA-MB-435 melanoma -62.4% | SW-620 colon 1.14% | MCF7 breast 2.35% | HCT-116 colon -77.6% | HCC-2998 colon -81.5% | KM12 colon -41.1% | MDA-MB-468 breast -39.6%
inactive: OVCAR-4 ovarian 18.4% | SK-OV-3 ovarian 49.5% | OVCAR-3 ovarian 12.1% | HS 578T breast 16.1% | T-47D breast 25.9%

COc1ccc(C(=O)CSc2nnc(-c3c[nH]c4ccccc34)n2-c2ccccc2)cc1
inactive: SR leukemia 79.7% | RPMI-8226 leukemia 72.7% | OVCAR-8 ovarian 15.5% | OVCAR-5 ovarian 77.4% | SK-OV-3 ovarian 66.3% | IGROV1 ovarian 60.5% | OVCAR-3 ovarian 53.6% | HS 578T breast 15.5% | NCI/ADR-RES ovarian 16.3% | T-47D breast 56.7% | BT-549 breast 24.7% | MDA-MB-435 melanoma 69.1% | SW-620 colon 86.3% | MCF7 breast 45.6% | HCT-116 colon 52.5% | HCC-2998 colon 77.8% | KM12 colon 88.1% | MDA-MB-468 breast 59.8%
active: OVCAR-4 ovarian 0.569%

CC[C@]12C=CCN3CC[C@@]4(c5cc(C#CCNc6ccc(C)c(Nc7nccc(-c8cccnc8)n7)c6)c(OC)cc5N(C)[C@H]4[C@@](O)(C(=O)OC)[C@@H]1OC(C)=O)C32 (some centres undefined)
active: BT-549 breast -3.24% | MDA-MB-468 breast 1.75%
inactive: SR leukemia 21.3% | RPMI-8226 leukemia 38.5% | OVCAR-8 ovarian 48.6% | OVCAR-5 ovarian 81.9% | OVCAR-4 ovarian 41.4% | SK-OV-3 ovarian 110% | IGROV1 ovarian 60.7% | OVCAR-3 ovarian 48.1% | HS 578T breast 55.7% | NCI/ADR-RES ovarian 54.4% | T-47D breast 45.5% | MDA-MB-435 melanoma 34% | SW-620 colon 50% | MCF7 breast 21.7% | HCT-116 colon 27.2% | HCC-2998 colon 41.2% | KM12 colon 44.9%

C=C1CCC2C3(C)COC(c4c(F)cccc4F)OC3CCC2(C)C1CC(O)C1=CCOC1=O (centres undefined)
inactive: SR leukemia 32.8% | RPMI-8226 leukemia 12.6% | OVCAR-5 ovarian 82.9% | OVCAR-4 ovarian 60.2% | SK-OV-3 ovarian 100% | IGROV1 ovarian 59.3% | OVCAR-3 ovarian 38.2% | HS 578T breast 76.1% | NCI/ADR-RES ovarian 11.6% | T-47D breast 47.6% | MDA-MB-435 melanoma 40% | MCF7 breast 19% | HCC-2998 colon 52.1% | KM12 colon 54.3% | MDA-MB-468 breast 66.1%
active: OVCAR-8 ovarian 7.07% | BT-549 breast -9.18% | SW-620 colon 3.41% | HCT-116 colon -31.2%
